Screening results from PubChem.
aSyn 5UTR inh: 5' untranslated region of α-synuclein, MLPCN primary screen; alpha-synuclein 5'UTR reporter, inhibitor activity; inhibition, % (tested at 7.5 µM); 300,000 tested, 0.82% active; AID 1813; in the data active = inhibition above about 60%;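 note: H4 neuroglioblastoma cells stably carrying SNCA 5'UTR luciferase fusion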
Mdm2-MdmX inh: human Mdm2/MdmX binding inhibition; SaOS-2 split-luciferase Mdm2/MdmX complementation, luminescence; inhibition, % at 8 µM; 330,000 tested, 3% active; O15151+Q00987; AID 485346;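 active = inhibition of at least 50% at 8 µM in the primary screen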
Bfl-1 A1 inh: inhibitors of the anti-apoptotic protein A1, read as caspase activation | MEF A1-2A-BIM cells, Caspase-Glo 3/7 luminescence, 3 h; percent of clofoctol response, vehicle zero | caspase activation, % (concentration not given with the values) | 330,000 tested, 0.066% active | AID 2462;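 active = over half of replicate activation scores above 10%, or exactly half above 10 with the replicate mean above 10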
CSC inhib: cancer stem cell inhibition; cancer stem cell-like cells viability, luminescence; inhibition, % at 7.5 µM; 300,000 tested, 1.1% active; in the data active = inhibition above about 75%; tested in HMLE shEcad cells
Beta cell apopt: beta cell apoptosis inhibition; INS-1E cytokine-induced death, ATP luminescence, 48 h; percent of positive-control rescue, neutral wells zero; protection from apoptosis, % (no concentration beside the values); 300,000 tested, 0.8% active;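 active = Every replicate reaches about 75%, or at least half do and their mean reaches it too, limit read from the data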;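 note: higher means more ATP so stronger rescue from cytokine killing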
Mdm2 MdmX conf: human Mdm2/MdmX binding inhibition, confirmed | shares compounds with Mdm2-MdmX inh | luminescent assay | inhibition, % at 8 µM | 10,000 tested, 55% active; in the data active = inhibition above about 40%
FLuc counter: full-length luciferase inhibition in Mdm2/MdmX counter-screen | shares compounds with Mdm2-MdmX inh | SaOS-2 full-length luciferase counterscreen, luminescence | 6,200 tested, 77% active | inhibition, % at 8 µM;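 active = mean inhibition at 8 µM reaching about 37%, which flags the compound as non-specific, limit read from the data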;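 note: p53-null SaOS-2 cells with luciferase driven by a doxycycline-inducible promoter; compound on cells about two nights before reading with doxycycline added after day one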
Hits are given with their value; - = inactive; . = no result shown. The list is not random: actives were taken first. Their share in the collection is about 4.1%.

SMILES	aSyn 5UTR inh	Mdm2-MdmX inh	Bfl-1 A1 inh	CSC inhib	Beta cell apopt	Mdm2 MdmX conf	FLuc counter
COC(=O)/C=c1/s/c(=C(\C#N)C(=O)NCc2ccco2)n(-c2ccccc2)c1=O	-	-	-	-	-	.	.
Cc1cccc(C(=O)NNC2=C(C(=O)C(F)(F)F)CCC2)c1O	-	62	-	110	-	-	.
CC1(C)Cc2c(sc(NC(=O)c3ccc(S(=O)(=O)N4CCCCCC4)cc3)c2C(N)=O)C(C)(C)N1	-	85	-	.	.	-	.
COCCCNC(=O)c1ccc2c(=O)n(Cc3ccc(Cl)cc3)c(=S)[nH]c2c1	-	-	-	-	-	.	.
COCCN(Cc1cc2cc(C)ccc2n2nnnc12)C(=S)Nc1ccccc1C	-	51	-	-	-	-	.
CC(C)c1ccc(S(=O)(=O)N2CCN(C(=O)C3CC3C)CC2)cc1 (stereo not given)	-	-	-	.	-	.	.
O=C(CSc1ccc(-c2ccc3c(c2)OCO3)nn1)Nc1nccs1	-	89	-	-	-	-	.
Cc1ccc(NC(=O)CSc2nc(=O)n(Cc3ccncc3)c3c2CCC3)c(C)c1	-	-	-	-	.	.	.
Oc1c(Cl)cc(Cl)cc1/C=C/c1ccc2cccc(O)c2n1	-	-	-	-	-	.	.
COc1ccc(OC)c2[nH]c(C(=O)N/N=C/c3ccccc3O)cc12	-	82	-	-	96	71	-
CC(=O)Nc1nc2c(s1)C(=O)NCCC2	-	-	-	-	-	.	.
O=C(Nc1cccc(Cl)c1)c1cccc(Oc2ccc([N+](=O)[O-])cc2Cl)c1	-	61	-	-	-	-	.
O=C(Cc1ccc(S(=O)(=O)N2CCOCC2)s1)Nc1cc(C(F)(F)F)cc(C(F)(F)F)c1	.	56	-	-	-	-	.
Clc1ccc(OCCCCCN2CCCC2)c(Br)c1	-	-	-	-	-	.	.
O=C(N/N=C/c1ccc(F)cc1)c1ccccc1	-	-	-	-	-	.	.
Cc1ccc(-c2nc(NC(=O)c3nn(C)cc3[N+](=O)[O-])sc2C)cc1C	-	81	39	.	107	100	51
COC(=O)c1cccc(NC(=O)NC(=O)c2ccc(Cl)cc2)c1	-	68.9	-	-	-	42.8	73.0
O=C(Cn1nnc(-c2ccc(Cl)cc2)n1)NCc1ccco1	-	-	-	-	-	.	.
O=C(NCc1nc2ccccc2[nH]1)C1=C[C@H](C2CCCCC2)C[C@H](OCc2ccc(CO)cc2)O1	-	68	-	-	-	44	67
O=c1oc(-c2ccccc2)cc(Cl)c1Cl	-	94.3	-	-	-	81.5	-
COc1ccc(Nc2c3c(nc4c(-c5ccccc5)c(C)nn24)CCC3)cc1	-	52	-	.	-	-	.
O=[N+]([O-])c1c(NCCCO)cc(Sc2nc3ccccc3s2)c2nonc12	-	99	-	-	-	56	-
C=C(C)[C@@H]1CC[C@]2(C(=O)O)CC[C@]3(C)[C@H](CC[C@@H]4[C@@]5(C)CC[C@H](O)C(C)(C)[C@@H]5CC[C@]43C)[C@@H]12	-	55.0	-	83.5	.	-	.
Nn1cnnc1N/N=C/c1ccc(Cl)c([N+](=O)[O-])c1	-	-	-	-	-	.	.
Cc1ccc(-c2nn(-c3ccccc3)cc2/C=N/NC(=O)c2ccc(Br)o2)cc1	-	83	-	-	136	-	.
SMILES	aSyn 5UTR inh	Mdm2-MdmX inh	Bfl-1 A1 inh	CSC inhib	Beta cell apopt	Mdm2 MdmX conf	FLuc counter
CC1CCC(NC(=O)CCN2C(=O)C3C4C=CC(C4)C3C2=O)CC1 (stereo not given)	-	-	-	-	-	.	.
O=C1N(c2ccccc2C(F)(F)F)O[C@@]1(c1ccccc1)C1CCCCC1	.	87	-	-	-	50	52
Nc1c(-c2ccccc2)nc(Cl)nc1-c1ccccc1	-	-	-	-	-	.	.
O=[N+]([O-])c1ccc(O)c(-c2cc(C(F)(F)F)nc(-c3ccccc3)n2)c1	90	95	-	88	119	99	52
CCOc1ccc2nc(Nc3nc(CSc4nnnn4-c4ccccc4)cc(=O)[nH]3)nc(C)c2c1	-	75	-	-	-	-	.
COC(=O)[C@@]1(Cc2ccccc2)[C@H]2C(=O)N(Cc3ccccc3)C(=O)[C@H]2[C@H]2CN=C(SCC(=O)c3ccccc3)N21	.	54	.	.	.	55	50
